{
  "source": "PubChem BioAssay (Tox21)",
  "note": "Values joined by “and” are separate entries in the source; they are usually repeats but may differ in a detail not shown here. Identical values can stand only once. Records with an inconclusive call do not appear. Entries that show only a call come without a potency. Values without a mark were called inactive. Active and inactive are the calls of the source. Calls follow the shape of the full dose curve. Potency is read from the fitted curve at half-maximal effect.",
  "data": [
    {"molecular_target": "Acetylcholinesterase (Homo sapiens) (UniProt P22303)", "sequence (P22303 whole entry, looked up)": "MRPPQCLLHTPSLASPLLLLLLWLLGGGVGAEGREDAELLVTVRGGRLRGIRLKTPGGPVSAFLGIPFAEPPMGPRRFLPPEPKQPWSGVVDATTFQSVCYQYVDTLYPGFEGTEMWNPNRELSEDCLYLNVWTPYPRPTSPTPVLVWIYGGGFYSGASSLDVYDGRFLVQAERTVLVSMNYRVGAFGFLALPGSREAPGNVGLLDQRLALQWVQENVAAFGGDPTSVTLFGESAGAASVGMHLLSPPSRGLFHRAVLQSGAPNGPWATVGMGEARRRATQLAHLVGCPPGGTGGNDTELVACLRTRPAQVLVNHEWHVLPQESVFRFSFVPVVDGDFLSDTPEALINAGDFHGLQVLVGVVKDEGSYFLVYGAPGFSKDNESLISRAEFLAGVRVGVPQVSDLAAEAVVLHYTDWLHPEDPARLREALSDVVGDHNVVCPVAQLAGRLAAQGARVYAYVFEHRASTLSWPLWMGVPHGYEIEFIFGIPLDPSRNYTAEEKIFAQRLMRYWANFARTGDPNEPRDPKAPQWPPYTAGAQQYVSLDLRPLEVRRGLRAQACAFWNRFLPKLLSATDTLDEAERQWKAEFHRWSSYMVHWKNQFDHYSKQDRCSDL", "experiment": "Acetylcholinesterase (AChE) small molecule antagonists: fluorescence cell-based qHTS assay (AID 1347398); also: nearly all actives have a fitted effect of over 50% in size", "conditions": "SH-SY5Y cells; Potency: AChE activity; series mostly up to 115 µM; activity change, negative = inhibition: at the top concentration", "source_text": "National Center for Advancing Translational Sciences [NCATS]\nDivision of Preclinical Innovation [DPI]\nU.S. Environmental Protection Agency [EPA]\nNational Institutes of Environmental Health Sciences [NIEHS]\nNational Toxicology Program [NTP]\nU.S. Food and Drug Administration [FDA]\nAcetylcholinesterase (AChE) is the primary cholinesterase in the body that hydrolyzes a key neurotransmitter, acetylcholine. Inhibition of AChE activity can lead to neurotoxicity. Known inhibitors of AChE include organophosphorous pesticides (OP), chemical warfare agents, drugs, and various phytochemicals.\nA homogenous cell-based assay using Amplitetrade mark Fluorimetric Acetylcholinesterase Assay Kit *Green Fluorescence* (AAT Bioquest, Sunnyvale, CA) was used to evaluate the chemicals in the Tox21 10K library that inhibit AChE activity. The assay uses Thiolite Green to quantify the thiocholine produced from the hydrolysis of acetylthiocholine by AChE from the SH-SY5Y cells. AChE can hydrolyze acetylthiocholine to create thiocholine. Thiolite Green is fluorescent when reacting with thiocholine. It has spectral properties similar to those of fluorescein. The fluorescence intensity of Thiolite Green is used to measure AChE activity. Its signal can be easily read by a fluorescence microplate reader at Ex/Em = 490/520 nm.\nTox21 Assay Protocol Summary:\nFor cell-based AChE assay, 2,000 SH-SY5Y cells in 4 uL/well were dispensed into black, clear-bottom 1536-well plates using a Multidrop Combi (Thermo Scientific) dispenser. The assay plates were incubated overnight at 37 C to allow cells to attach to the wells, followed by the transfer of 23 nL compound or DMSO (vehicle control) by a Pintool station (Wako Automation, CA). The plates were incubated for 30 min at 37 C and 5% CO2, followed by the addition of 4 uL of detection cocktail solution (ThioliteGreen, acetylthiocholine) into each well using Flying Reagent Dispenser (Beckman Coulter, CA) and then following 40 min incubation at room temperature. Fluorescent intensity (Ex/Em = 490/520 nm) was measured using an Envision plate reader (PerkinElmer, MA).", "units": {"activity change, negative = inhibition": "%"}, "values": [
      {"molecule": "O=C(CCl)c1ccccc1", "Potency": "inactive"},
      {"molecule": "c1ccc(N=Nc2ccccc2)cc1", "Potency": "inactive"},
      {"molecule": "CC(C)=CC1C(C(=O)OCc2coc(Cc3ccccc3)c2)C1(C)C", "note": "(stereo not given)", "Potency": "inactive"},
      {"molecule": "CCC(C)(c1ccc(O)cc1)c1ccc(O)cc1", "Potency": "inactive"},
      {"molecule": "Cc1cc(Cl)ccc1OCCCC(=O)O", "Potency": "inactive"},
      {"molecule": "CCc1cccc(CC)c1N(COC)C(=O)CCl", "Potency": "inactive"},
      {"molecule": "CNC(=O)Oc1cccc2c1OC(C)(C)O2", "Potency": "826 nM (active) and 224 nM (active)"},
      {"molecule": "C=CCc1ccc2c(c1)OCO2", "Potency": "inactive"},
      {"molecule": "COc1ccc(C=O)cc1", "Potency": "inactive"},
      {"molecule": "O=C(Nc1ccc(Br)cc1)c1cc(Br)cc(Br)c1O", "Potency": "inactive"},
      {"molecule": "CNC(=O)N(C)c1nnc(C(C)(C)C)s1", "Potency": "inactive"},
      {"molecule": "CCCCC(CC)COC(=O)c1ccc(C(=O)OCC(CC)CCCC)c(C(=O)OCC(CC)CCCC)c1", "note": "(stereo not given)", "Potency": "inactive"},
      {"molecule": "CCC(CC)Nc1c([N+](=O)[O-])cc(C)c(C)c1[N+](=O)[O-]", "Potency": "inactive"},
      {"molecule": "CCCCCCCCOC(=O)c1ccccc1C(=O)OCCCCCCCC", "Potency": "inactive"},
      {"molecule": "Cc1cc(C)cc(C)c1", "Potency": "inactive"},
      {"molecule": "O=C(O)C(F)(F)C(F)(F)C(F)(F)C(F)(F)C(F)(F)C(F)(F)C(F)(F)F", "Potency": "inactive"},
      {"molecule": "Nc1ccc(Cl)c(Cl)c1", "Potency": "inactive"},
      {"molecule": "CCN(CC)N=O", "Potency": "inactive"},
      {"molecule": "CCC(=O)O[C@H]1CC[C@H]2[C@@H]3CCC4=CC(=O)CC[C@]4(C)[C@H]3CC[C@]12C", "Potency": "inactive"},
      {"molecule": "Cc1ccc(OP(=O)(Oc2ccc(C)cc2)Oc2ccc(C)cc2)cc1", "Potency": "inactive"},
      {"molecule": "NC(=S)Nc1ccccc1", "Potency": "inactive"},
      {"molecule": "O=C(NC(=O)c1c(F)cccc1F)Nc1ccc(Cl)cc1", "Potency": "inactive"},
      {"molecule": "CC(C)NC(C)C", "Potency": "inactive"},
      {"molecule": "Nc1cccnc1", "Potency": "inactive"},
      {"molecule": "Oc1cc(Cl)ccc1Cl", "Potency": "inactive"},
      {"molecule": "CCOc1cc(C=O)ccc1O", "Potency": "inactive"},
      {"molecule": "Oc1ccc(-c2ccccc2)cc1", "Potency": "inactive"},
      {"molecule": "C=CC(=O)OCCO", "Potency": "inactive"},
      {"molecule": "Oc1cc(Cl)c(Cl)cc1Cl", "Potency": "inactive"},
      {"molecule": "c1ccc(NNc2ccccc2)cc1", "Potency": "inactive"},
      {"molecule": "c1ccc(P(c2ccccc2)c2ccccc2)cc1", "Potency": "inactive"},
      {"molecule": "CC(C)C(=O)OCC(C)(C)C(OC(=O)C(C)C)C(C)C", "note": "(stereo not given)", "Potency": "inactive"},
      {"molecule": "C[C@]12CCC(=O)C(O)=C1CC[C@@H]1[C@@H]2CC[C@]2(C)C(=O)CC[C@@H]12", "Potency": "inactive"},
      {"molecule": "NCc1cccnc1", "Potency": "inactive"},
      {"molecule": "O=c1oc2ccccc2c(O)c1C(CC(O)c1ccc(-c2ccc(Br)cc2)cc1)c1ccccc1", "note": "(stereo not given)", "Potency": "inactive"},
      {"molecule": "C1=Cc2cccc3cccc1c23", "Potency": "inactive"},
      {"molecule": "CCC(C)c1ccc(O)cc1", "note": "(stereo not given)", "Potency": "inactive"},
      {"molecule": "Cc1ccc2c(c1N)C(=O)c1ccccc1C2=O", "Potency": "inactive"},
      {"molecule": "Cc1cccc(N)c1N", "activity change, negative = inhibition": -13.7},
      {"molecule": "COP(=O)(OC)OC", "Potency": "inactive"}
    ]}
  ]
}
